How the values were obtained:
Assay in all cases: growth AUC relative to DMSO control (median of replicates) (fraction); higher = more growth (less inhibition), active = hit call of the paper
Details in all cases: 20 µM; 24 h;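 active = AUC reduced over 20% with Padj below 0.05 in at least 2 of 3 replicates; inactive = otherwise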
Akkermansia muciniphila = tested on: Akkermansia muciniphila
Procedure, shortened: (§1)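 Starting at OD600 0.05, gut bacterial monocultures in mGAM were grown anaerobically at 37 °C with 20 µM compound (1% DMSO) under pierced gas-permeable seals. OD600 was read every hour for 24 h, and the lowest OD of each curve was set to 0. Area under the growth curve was normalised to the plate median of solvent-only wells, or to row and column medians on the industrial chemical plate, and the median of three biological replicates grown on separate days is given.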

Bacteroides caccae = tested on: Bacteroides caccae
Procedure, shortened: as §1

Bacteroides clarus = tested on: Bacteroides clarus
Procedure, shortened: as §1

Bacteroides dorei = tested on: Bacteroides dorei
Procedure, shortened: as §1

Bacteroides stercoris = tested on: Bacteroides stercoris
Procedure, shortened: as §1

[1] = tested on: Bacteroides thetaiotaomicron
Procedure, shortened: as §1

Bacteroides uniformis = tested on: Bacteroides uniformis
Procedure, shortened: as §1

[2] = tested on: Bifidobacterium longum subsp. longum
Procedure, shortened: as §1

Clostridium difficile = tested on: Clostridium difficile
Procedure, shortened: as §1

Collinsella aerofaciens = tested on: Collinsella aerofaciens
Procedure, shortened: as §1

Measured: growth AUC

O=C(O)C(F)(F)C(F)(F)C(F)(F)C(F)(F)C(F)(F)C(F)(F)C(F)(F)F
inactive: Akkermansia muciniphila 1.01 | Bacteroides caccae 1 | Bacteroides clarus 1 | Bacteroides dorei 0.998 | Bacteroides stercoris 1.01 | [1] 1.04 | Bacteroides uniformis 0.963 | [2] 1.04 | Clostridium difficile 0.991 | Collinsella aerofaciens 1

COC(=O)NC(=S)Nc1ccccc1NC(=S)NC(=O)OC
inactive: Akkermansia muciniphila 1.04 | Bacteroides caccae 0.99 | Bacteroides clarus 0.985 | Bacteroides dorei 1.01 | Bacteroides stercoris 1.12 | [1] 0.981 | Bacteroides uniformis 0.988 | [2] 0.958 | Clostridium difficile 0.951 | Collinsella aerofaciens 1.01

CC(C)=CC1C(C(=O)OCN2C(=O)C3=C(CCCC3)C2=O)C1(C)C (stereo not given)
inactive: Akkermansia muciniphila 0.932 | Bacteroides caccae 0.916 | Bacteroides clarus 0.924 | Bacteroides dorei 0.976 | Bacteroides stercoris 0.877 | [1] 0.965 | Bacteroides uniformis 0.97 | [2] 0.741 | Clostridium difficile 0.959 | Collinsella aerofaciens 0.955

ClC1=C(Cl)C2(Cl)C(CBr)CC1(Cl)C2(Cl)Cl (stereo not given)
inactive: Akkermansia muciniphila 1.02 | Bacteroides caccae 1.04 | Bacteroides clarus 1.02 | Bacteroides dorei 0.999 | Bacteroides stercoris 1.02 | [1] 1.01 | Bacteroides uniformis 0.982 | [2] 1.01 | Clostridium difficile 0.985 | Collinsella aerofaciens 0.957

CS(=O)(=O)c1ccc(C(=O)C2C(=O)CCCC2=O)c(Cl)c1
inactive: Akkermansia muciniphila 0.92 | Bacteroides caccae 1.01 | Bacteroides clarus 1.01 | Bacteroides dorei 1.01 | Bacteroides stercoris 1.04 | [1] 1.01 | Bacteroides uniformis 1 | [2] 0.967 | Clostridium difficile 1.11 | Collinsella aerofaciens 1.05

CCN(Cc1ccc(Cl)nc1)/C(=C/[N+](=O)[O-])NC
inactive: Akkermansia muciniphila 0.913 | Bacteroides caccae 0.991 | Bacteroides clarus 0.991 | Bacteroides dorei 0.975 | Bacteroides stercoris 0.939 | [1] 0.972 | Bacteroides uniformis 1.01 | [2] 0.983 | Clostridium difficile 0.981 | Collinsella aerofaciens 0.976

O=[N+]([O-])c1ccc(Oc2ccc(C(F)(F)F)cc2[N+](=O)[O-])cc1
inactive: Akkermansia muciniphila 0.834 | Bacteroides caccae 0.929 | Bacteroides clarus 0.878 | Bacteroides dorei 0.88 | Bacteroides stercoris 1.05 | [1] 0.92 | Bacteroides uniformis 0.917 | [2] 0.936 | Clostridium difficile 1.02 | Collinsella aerofaciens 0.93

CCOC(=O)OC1=C(c2cc(C)ccc2C)C(=O)NC12CCC(OC)CC2 (stereo not given)
inactive: Akkermansia muciniphila 0.953 | Bacteroides caccae 1 | Bacteroides clarus 0.995 | Bacteroides dorei 0.996 | Bacteroides stercoris 1.04 | [1] 0.971 | Bacteroides uniformis 0.982 | [2] 0.996 | Clostridium difficile 0.977 | Collinsella aerofaciens 0.997

O=C(NC(=O)c1c(F)cccc1F)Nc1cc(Cl)c(Oc2ncc(C(F)(F)F)cc2Cl)c(Cl)c1
inactive: Akkermansia muciniphila 1.02 | Bacteroides caccae 0.996 | Bacteroides clarus 0.997 | Bacteroides dorei 0.988 | Bacteroides stercoris 1.07 | [1] 1.03 | Bacteroides uniformis 0.977 | [2] 1.14 | Clostridium difficile 1 | Collinsella aerofaciens 1.11

CCOP(=S)(OCC)Oc1cc(-c2ccccc2)on1
inactive: Akkermansia muciniphila 1.24 | Bacteroides caccae 0.984 | Bacteroides clarus 0.984 | Bacteroides dorei 0.861 | Bacteroides stercoris 0.961 | [1] 0.956 | Bacteroides uniformis 0.955 | [2] 1.06 | Clostridium difficile 1.02 | Collinsella aerofaciens 0.942

O=[N+]([O-])/N=C1\NCCN1Cc1ccc(Cl)nc1
inactive: Akkermansia muciniphila 0.979 | Bacteroides caccae 1.01 | Bacteroides clarus 1.02 | Bacteroides dorei 1.03 | Bacteroides stercoris 1.08 | [1] 0.984 | Bacteroides uniformis 1 | [2] 0.963 | Clostridium difficile 0.99 | Collinsella aerofaciens 0.98

Cl.NC1=NCCN1Cc1ccc(Cl)nc1
inactive: Akkermansia muciniphila 1.03 | Bacteroides caccae 1.03 | Bacteroides clarus 1.02 | Bacteroides dorei 0.975 | Bacteroides stercoris 1.14 | [1] 1.04 | Bacteroides uniformis 1.01 | [2] 1.02 | Clostridium difficile 1.06 | Collinsella aerofaciens 1.03

CCNP(=S)(OC)O/C(C)=C/C(=O)OC(C)C (stereo not given)
inactive: Akkermansia muciniphila 0.983 | Bacteroides caccae 0.966 | Bacteroides clarus 0.957 | Bacteroides dorei 0.998 | Bacteroides stercoris 1 | [1] 0.953 | Bacteroides uniformis 0.993 | [2] 0.983 | Clostridium difficile 0.986 | Collinsella aerofaciens 1.01

O=C(O)c1ccccc1C(=O)Nc1cccc2ccccc12
inactive: Akkermansia muciniphila 1.04 | Bacteroides caccae 1.04 | Bacteroides clarus 1.02 | Bacteroides dorei 1.02 | Bacteroides stercoris 1.18 | [1] 1.01 | Bacteroides uniformis 0.993 | [2] 1.03 | Clostridium difficile 1.01 | Collinsella aerofaciens 1.03

From the supplement of paper PMC12669032
